D2 antagonist = antagonists of human D2 dopamine receptor; P14416; 2% of 340,000 active; inhibition, % at 10 µM; HEK293 TREx D2 cells, calcium flux, dopamine EC80; in the data active = inhibition above about 30%; inactive = below that, where a call was filed
Target sequence (P14416 whole entry, looked up): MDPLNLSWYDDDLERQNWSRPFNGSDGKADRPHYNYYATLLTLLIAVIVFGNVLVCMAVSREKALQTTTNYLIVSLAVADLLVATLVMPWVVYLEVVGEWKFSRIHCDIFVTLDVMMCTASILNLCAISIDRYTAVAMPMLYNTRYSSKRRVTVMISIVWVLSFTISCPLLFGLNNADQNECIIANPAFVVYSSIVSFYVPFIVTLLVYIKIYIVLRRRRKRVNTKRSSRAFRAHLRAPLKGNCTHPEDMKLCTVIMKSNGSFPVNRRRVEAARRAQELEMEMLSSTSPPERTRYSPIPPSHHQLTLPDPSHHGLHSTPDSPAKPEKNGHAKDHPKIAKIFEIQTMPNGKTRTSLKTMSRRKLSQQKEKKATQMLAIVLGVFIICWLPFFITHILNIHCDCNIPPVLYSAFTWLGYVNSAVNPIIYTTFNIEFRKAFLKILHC
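Read-out: kinetic calcium fluorescence (1 cycle/s) in inducible HEK293 T-REx D2 cells after an EC80 dopamine addition that followed 180 s compound preincubation. Loss of the dopamine response indicates antagonism.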
D2 ag-1 = activates the human D2 dopamine receptor | activation, % (no concentration beside the values) | P14416 | DiscoveRx PathHunter D2 beta-arrestin, luminescence, 90 min; 100% = 57 uM dopamine signal | AID 624465 | 0.084% of 360,000 active; in the data active = activation above about 40%; inconclusive = between about 15% and that limit
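Agonist mode: compounds alone added to overnight-plated D2 PathHunter cells for 90 min at 37 C, with 57 uM final dopamine (EC100) defining full response. Beta-arrestin recruitment detected by chemiluminescent reagent, read after 1 h at ambient temperature.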
D2 PAM-1 = positively modulates the human D2 dopamine receptor allosterically; HEK293 T-REx D2, calcium flux, EC20 dopamine potentiation; AID 485347; 0.34% of 340,000 active; potentiation, % at 10 µM; P14416;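 active = potentiation over 3 SD above the plate norm, cut at about 30% in these data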
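Tetracycline-induced HEK293 T-REx cells force-coupled to calcium signalling expressed D2; compounds were pin-added after a 10 s baseline, read kinetically 180 s, then an EC20 dopamine challenge followed with a further 180 s calcium read.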
D2 ag-2 = agonists of human D2 dopamine receptor; 0.53% of 340,000 active; AID 485358; P14416; HEK293 T-REx D2 cells, calcium flux agonist mode; activation, % at 2 µM;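 active = activation over 3 SD above normal in the single-dose calcium agonist read, cut at about 30% in these data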
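Agonism scored from kinetic calcium signal (1 read/sec, 180 s) following compound pin transfer, after a 10 s baseline. Cells: HEK293 Trex line expressing inducible D2 receptor coupled to calcium, dye-loaded after overnight culture at 30 C.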
D2 PAM-2 = positive allosteric modulators of human D2 dopamine receptor; AID 624464; potentiation, % (concentration not given with the values); P14416; 0.23% of 360,000 active; DiscoveRx D2 beta-arrestin cells, luminescence, 90 min; 100% = 57 uM dopamine signal; in the data active = potentiation above about 50%; inconclusive = mostly about 30% to 49%
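D2 cells co-treated with compound plus 50 nM dopamine (EC20) for 90 min at 37 deg C to detect potentiation. Beta-arrestin recruitment was read as enzyme-fragment luminescence after 1 h at ambient temperature. Full response was set by 57 uM dopamine.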
Hits are given with their value; . = inactive; ? = inconclusive; / = not tested or not shown. Most compounds without a hit are left out; they make up all but 2.4% or so of the library.

SMILES	D2 antagonist	D2 ag-1	D2 PAM-1	D2 ag-2	D2 PAM-2
COC(=O)Cn1c(SCc2ccccc2)nc2ccccc21	.	.	31.3	.	.
Cc1cccc(COc2ccc(/C=C3/C(=O)N(C)C(=S)N3C)cc2)c1	31	.	.	.	.
CC(=O)Nc1ccc(NS(=O)(=O)c2ccc(C)cc2)cc1[N+](=O)[O-]	.	.	.	.	.
C=C(C)C(=O)Nc1cccc(C2=NOC3(C2)C[C@H](C(N)=O)N(C(=O)COc2ccc(Cl)cc2)C3)c1 (some centres undefined)	35	.	.	.	.
COc1cc(C=O)cc(Br)c1OCC(N)=O	34	.	.	.	.
COc1ccc(-c2oc3ncn4nc(COc5cccc(C)c5C)nc4c3c2-c2ccc(OC)cc2)cc1	/	/	.	.	/
CCOc1ccc(C(=O)O/N=C(\N)c2ccccn2)cc1	.	?	.	.	55
CCC(C(=O)Nc1ccc2c(c1)OCCO2)n1nnc2ccccc2c1=O (centres undefined)	.	.	.	.	.
Cc1cc(C)cc(OCCCOc2cccc3cccnc23)c1	33	.	.	.	.
CC1CCN(CCCCOc2ccc(C(C)(C)C)cc2)CC1	32.6	.	.	.	.
COc1ccc(/C=C2\CCCc3c2nc2ccccc2c3C(=O)O)cc1OC	31	/	.	184	/
COc1ccc(CCNc2nc3cc(OC)c(OC)cc3c3nc(-c4ccccc4)nn23)cc1OC	/	/	.	.	/
Cc1ccc(CCN=c2c([N+](=O)[O-])nn(-c3ccccc3)n2O)cc1	.	?	.	.	67.3
S=C(Nc1ccc(Oc2ccccc2)cc1)N(CCCN1CCOCC1)Cc1ccccn1	.	.	.	.	.
Cc1ccc(OCCCCN2CCC(C)CC2)cc1	49	.	.	.	.
CC1c2ccccc2SC(CCCN(C)C)c2ccccc21 (centres undefined)	50	.	.	.	.
Cc1nc2ccc(NC(=O)c3ccc4ccccc4n3)cc2s1	.	.	31.4	.	.
Cc1ccc(C)c(CC(=O)N2CCCCC2c2cc(C(=O)Nc3cccc(C#N)c3)no2)c1 (centres undefined)	/	.	/	/	.
CCN(CC)CCOc1nnc(-c2ccc(C)cc2)c2ccccc12	36	.	.	.	.
COC(=O)c1ccc(NC(=S)Nc2ccc(O)cc2)cc1	.	.	.	.	.
COc1ccccc1N1CCN(C2CCN(C(=O)COc3ccccc3)CC2)CC1	89.8	.	.	.	.
Cc1ccsc1C=Nc1ccc(O)cc1	.	?	.	.	75
Cc1ccc(C)c(CN2C(=O)c3ccccc3S(=O)c3ccc(C(=O)NCCc4ccc(Cl)cc4)cc32)c1 (centres undefined)	/	/	.	.	/
O=C(CCc1nnc2n(Cc3ccccc3)c(=O)c3ccccc3n12)NCCN1CCOCC1	.	.	.	.	.
COCc1nnc(NC(=O)c2ccc(OC)cc2OC)s1	39	.	38	.	.
SMILES	D2 antagonist	D2 ag-1	D2 PAM-1	D2 ag-2	D2 PAM-2
CCn1nc(CC(=O)Nc2ccc(-n3cnnn3)c(OC)c2)c2ccccc2c1=O	35	.	.	.	.
CC1(C(=O)NNC(=O)c2ccc([N+](=O)[O-])cc2)CC1(Br)Br (centres undefined)	37	.	.	.	.
CCC1Oc2nc(SC)nnc2-c2ccccc2N1C(=O)c1ccccc1 (centres undefined)	34.0	.	.	.	.
CCOC(=O)c1c(C)[nH]c(C)c1S(=O)(=O)Nc1ccc(CN2CCCCC2)cc1	.	.	.	.	.
CC(=O)OCCNc1cc(N2CCN(C)CC2)c2noc3c2c1C(=O)c1ccccc1-3	.	.	.	.	.
CCOC(=O)CCCSc1nnc(CCCCCN2C(=O)c3cccc4cccc(c34)C2=O)o1	.	.	.	.	.
O=C(C1COc2ccccc2O1)N1CCCCC1 (centres undefined)	51	.	.	.	.
O=C(CSc1nc2c(cnn2-c2cccc(Cl)c2)c(=O)[nH]1)NCC1CCCO1 (centres undefined)	38.7	.	.	.	.
Cc1ccc(C(NC(=O)C2CCN(Cc3ccc(Oc4ccccc4)cc3)CC2)c2ccccn2)cc1 (centres undefined)	/	.	/	/	.
COc1ccc(Br)cc1/C=N/NC(=O)CNC(=O)/C=C/c1ccccc1	76	.	.	.	.
CC(C)(C)CCN1CCC(CN2CCNC(=O)C2=O)CC1	/	.	/	/	.
Cc1ccc(OCCCC(=O)Nc2nc3ccccc3[nH]2)cc1	.	.	.	.	.
O=C(Nc1cccc(C(F)(F)F)c1)C1CC(=O)N(CCc2ccccc2)C1 (centres undefined)	63	.	.	.	.
COc1ccc(C2=NN(C(=O)CSc3nc(=O)n4cc(C)ccc4n3)C(c3ccc(C)cc3)C2)cc1 (centres undefined)	40.6	.	.	.	.
CCN1CCCC1CNC(=O)c1ccc(N2CCOCC2)c(NS(=O)(=O)c2ccc(OC)cc2)c1 (centres undefined)	33	.	.	.	.
CCNc1nc(NCC)nc(N(C#N)C(C)C)n1	.	.	.	.	.
COC(=O)c1ccc(OCCN2CCCCCC2)cc1	55	.	.	.	.
CC(=O)c1cccc(NC(=O)C2=CC(c3ccc4c(c3)OCO4)=NS(=O)(=O)N2C)c1	48.4	.	.	.	.
COC(=O)CSc1nc2ccccc2nc1SCC(=O)OC	.	.	31	.	.
CC(=O)Nc1cc(C(=O)Nc2ccc3c(c2)N(C)C(=O)c2ccccc2S3)ccc1C	/	/	.	/	/
O=C(OCc1ccccc1)C1CCN(S(=O)(=O)c2cccs2)CC1	/	.	/	/	.
COc1ccccc1N1CCN(CCCCCCOc2ccc(F)cc2)CC1	81	.	.	.	.
O=C1c2cccc3c([N+](=O)[O-])ccc(c23)C(=O)N1c1ccccn1	.	?	.	.	?
CCc1cccc(NS(=O)(=O)c2cc(-c3cnc(C)o3)ccc2OC)c1	/	/	.	.	/
CC1CCN(CC(O)CN2c3ccccc3Sc3ccccc32)CC1 (centres undefined)	71	.	.	.	.
SMILES	D2 antagonist	D2 ag-1	D2 PAM-1	D2 ag-2	D2 PAM-2
CCOC(=O)c1ccc(N2CCN(c3ccccc3OC)CC2)c(NC(=O)Nc2ccc(CC)cc2)c1	/	/	.	.	/
COc1ccc(NC(=O)NCCn2nnc3cc(S(=O)(=O)N(C)C)ccc32)cc1	/	/	.	/	/
O=C(NCCCN1CCCC1)c1ccc(CS(=O)(=O)c2ccc(Br)cc2)o1	.	.	.	.	.
COc1cc([N+](=O)[O-])ccc1NC(=O)N1CCC2(CC1)Nc1ccccc1-n1cccc12	/	/	.	/	/
Cc1ccc(/C(N)=N/OC(=O)c2ccc3c(c2)OCO3)cc1	.	.	.	.	.
COc1ccc(C(CNC(=O)c2ccc(-c3ccccc3Cl)o2)N2CCOCC2)cc1 (centres undefined)	66	.	.	.	.
CCCCNC(=O)C1CCN(S(=O)(=O)c2c(C)noc2/C=C\c2ccc(OC)cc2)CC1	39.6	.	.	.	.
CCN1CCc2c(sc(N)c2C(N)=O)C1	38	.	.	.	.
COc1ccc(CNC(=O)c2ccc(-c3nc(CSc4ccc(C)cc4)c(C)o3)cc2)c(OC)c1	/	/	.	/	/
